Most compounds without a hit are left out; they make up all but 8% or so of the library.
LASV entry inh: Lassa virus entry inhibition; Lassa virus pseudotyped entry inhibition, cell-based qHTS; Potency, µM (highest dose often 49.2 µM), for the others: at the highest dose activity change, negative = inhibition, actives largely listed as inhibitors; hit rate 4.1% among 18,000
MARV entry inh: blocks Marburg virus binding or cell entry; Marburg virus pseudotype entry/binding inhibition, cell-based; Potency, µM (titrated, usually from 49.2 µM), without a hit: top-dose activity change, negative = inhibition, usual class: inhibitors; hit rate 6.5% among 18,000; AID 720532
* hit, by the source's call; ? = inconclusive; nt = not tested or not shown; ! = repeats disagree; [ ] = another dose, or the depositor's remark. Calls follow the shape of the full dose curve; tested in HEK293 cells. % is scaled to controls: 0 for no effect and ±100 for the full control effect; potency is read from the fitted curve at half-maximal effect.

SMILES	LASV entry inh	MARV entry inh
Oc1ccc2c3c1O[C@H]1c4c(c5ccccc5n4Cc4ccccc4)C[C@]4(O)[C@H](C2)N(CC2CC2)CC[C@@]314	16µM*	11µM*
COC[C@@H](O)[C@H]1OCc2ccccc2[C@H]1C=Cc1ccccc1	-2%[8.59 µM]	7%[8.59 µM]
CS(=O)(=O)Nc1ccccn1	11%	29%
CC[C@@H](C)[C@H](NS(=O)(=O)c1cccc2ccccc12)C(=O)N[C@H](C=O)Cc1c[nH]c2ccccc12	?	3.5µM*
Cc1cccc2c(Nc3ccc4c(c3)OCO4)nc(CN3CCC(N4CCCCC4)CC3)nc12	22µM*	10µM*
COC(=O)[C@H]1Cc2c([nH]c3ccccc23)CN1C(=O)COc1ccc2c(C)cc(=O)oc2c1	-12%	-12%
CCCCCC(=O)N1C[C@@H](n2cc(COC(=O)c3ccccc3)nn2)[C@H](O)C[C@H]1c1ccc(OC)cc1	-20%	26%
CCCCC/C=C\C/C=C\C/C=C\C/C=C\CCCC(=O)Nc1ccc(O)cc1	32µM*	?
COc1ccc(C(=O)CC(=O)c2c(O)cc(OC)cc2OC)cc1	-12%[8.59 µM]	18%[8.59 µM]
COc1ccccc1CNCCCCCCNCCCCCCCCNCCCCCCNCc1ccccc1OC	?	7.9µM*
CCN1C(=O)NC(c2cccs2)C(C(C)=O)=C1C (stereo unspecified)	-8%[8.59 µM]	?
O=C(NCc1nnc2n1CCN(Cc1cc(F)cc(F)c1)CC2)c1cccc(F)c1	?	5µM*
COc1cc(C(CC2=CCCCC2)NC(=O)C(F)(F)F)cc(OC)c1OC (stereo unspecified)	-21%[8.59 µM]	1%[8.59 µM]
COC(=O)C1=C(C)NC(C)=C([N+](=O)[O-])C1c1ccccc1C(F)(F)F (stereo unspecified)	-29%	-27%
CCC(O)CNC(=O)c1cnn(-c2ncc3c(n2)-c2ccc(OC)cc2CC3)c1C1CC1 (stereo unspecified)	8%	0%
c1ccc2c(c1)Sc1ccccc1N2CC1CN2CCC1CC2 (stereo unspecified)	?	13µM*
N#Cc1c(NC(=O)CN2CCOCC2)sc2c1CCCC2	27%	0%
CNCCC=C1c2ccccc2CCc2ccccc21	32µM*	10µM*
CCCCCCCCOC(=O)c1ccccc1C(=O)OCCCCCCCC	-15%	-8%
CCN1/C(=C/C=C/c2sc3ccccc3[n+]2CC)Sc2ccccc21	2.5µM*	2.8µM*
C=CCOC(=O)N[C@H](C(C(=O)OC)=C(C)NCc1ccccc1)c1ccc(Br)cc1	-3%[8.59 µM]	7%[8.59 µM]
CC(=O)Oc1ccc2c(c1OC(C)=O)OCC1(O)Cc3c(cc(OC(C)=O)c(OC(C)=O)c3OC(C)=O)C21 (stereo unspecified)	-19%	7.9µM*
Cc1cccc(CNc2ncnc3ccc(-c4ccccc4CN(C)C)cc23)c1	?	10µM*
COc1ccc2[nH]cc(CCN(C)C)c2c1	1%	-13%
CCCCCCCc1cc2ccccc2c2c(C=O)c(CCCC)c(C(=O)OC)n12	-16%[8.59 µM]	?
SMILES	LASV entry inh	MARV entry inh
O=C(O)c1cc(O)c2c(c1)[O][Bi][O]2	5%	4%
C=C[C@@](C)(O)C1CC2C=CCOP(=O)(O2)O1 (stereo partly specified)	-2%	89%
NS(=O)(=O)c1ccc(Nc2cc(-c3ccc(O)c(F)c3)[nH]n2)cc1	39%	-27%
Nc1nc(Cl)c2ncn(C3OC(CO)C(O)C3O)c2n1 (stereo unspecified)	5%	19%
CCC=CCCC(OC(=O)c1ccc(Br)cc1)C1=CCCCC1=O (stereo unspecified)	7%[8.59 µM]	62%[8.59 µM]
O=C(/C=C/c1ccc(O)c(O)c1)OC(Cc1ccc(O)c(O)c1)C(=O)O (stereo unspecified)	-5%	8.9µM*
CC(=O)C1=C(C)N(Cc2ccccc2)C(=O)NC1c1ccc(Br)cc1 (stereo unspecified)	?	-4%[8.59 µM]
COCOCCn1cc(CN2CCS(=O)(=O)N(Cc3ccc(-c4ccccc4)cc3)C(C)C2=O)nn1 (stereo unspecified)	-7%	10%
CCCCC/C=C\C/C=C\C/C=C\C/C=C\CCCC(=O)Nc1ccc(O)cc1C	13µM*	?
CO/N=C(\C(=O)N[C@@H]1C(=O)N2C(C(=O)O)=C(CSc3nnnn3C)CS[C@H]12)c1csc(N)n1	-2%	25%
O=C(OCc1cn([C@@H]2CN(C(=O)c3cccs3)[C@@H](c3ccc(Cl)cc3)C[C@@H]2O)nn1)c1ccccc1	4%	-8%
COC(=O)NCC=Cc1nc(CCCO)co1	-24%[8.59 µM]	-24%[8.59 µM]
CCN1C(=NCc2ccc(OC)cc2)NC(c2cccc(F)c2)C(C(=O)OC)=C1C (stereo unspecified)	18%[8.59 µM]	2%[8.59 µM]
C=C(C)C[C@@]1(c2ccccc2)Oc2ccccc2C2=NCCN=C21	7%[8.59 µM]	-21%[8.59 µM]
CC(=O)OC[C@H]1O[C@H](CC=NOC[C@@H](O)COCc2ccco2)C=C[C@H]1OC(C)=O	-4%[8.59 µM]	1%[8.59 µM]
CCC1OC(=O)C(C)[C@@H](O[C@H]2C[C@@](C)(OC)C(O)C(C)O2)C(C)[C@@H](O[C@@H]2OC(C)CC(N(C)C)C2O)[C@@](C)(O)CC(C)CN(C)C(C)C(O)[C@]1(C)O (stereo partly specified)	?	0.63µM*
CC[C@H]1OC(=O)[C@H](C)C(=O)[C@H](C)[C@@H](O[C@@H]2O[C@H](C)C[C@H](N(C)C)[C@H]2O)[C@](C)(OC)C[C@@H](C)C(=O)[C@H](C)[C@H]2N(CCCCn3cnc(-c4cccnc4)c3)C(=O)O[C@]12C	-26%	-20%
CCC(=O)O[C@H]1CC[C@H]2[C@@H]3CCc4cc(O)ccc4[C@H]3CC[C@]12C	?	-30%
CC(C)C[C@@H](NC(=O)[C@@H](O)[C@H](N)Cc1ccccc1)C(=O)O	6%	18%
Cc1cc(-c2ccc(N=Nc3ccc4c(S(=O)(=O)O)cc(S(=O)(=O)O)c(N)c4c3O)c(C)c2)ccc1N=Nc1ccc2c(S(=O)(=O)O)cc(S(=O)(=O)O)c(N)c2c1O	?	-21%
CC(C)=CCC[C@](C)(O[C@@H]1O[C@H](CO)[C@@H](O)[C@H](O)[C@H]1O)[C@H]1CC[C@]2(C)[C@@H]1[C@H](O)C[C@@H]1[C@@]3(C)CC[C@H](O[C@@H]4O[C@H](CO)[C@@H](O)[C@H](O)[C@H]4O[C@@H]4O[C@H](CO)[C@@H](O)[C@H](O)[C@H]4O)C(C)(C)[C@@H]3[C@@H](O)C[C@]12C	-20%	?
C[C@@H](C(=O)OC1C[C@H]2CC[C@@H](C1)N2C)c1ccc(Br)cc1 (stereo partly specified)	-17%	?
CC1=CC[C@@H](COc2ccccc2)O[C@@]2(C1)C(=O)N(Cc1ccc(F)cc1)c1ccccc12	-11%[8.59 µM]	-2%[8.59 µM]
CCCCC(C)/C=C(C)/C=C(\C)C(=O)NC1=CC(O)(/C=C/C=C/C=C/C(=O)NC2=C(O)CCC2=O)C2OC2C1=O (stereo unspecified)	7.1µM*	3.2µM*
COc1cc(/C=C/C(=O)N2CCC=CC2=O)cc(OC)c1OC	?	10µM*
C[C@H]1CN(c2ccccc2)C(=O)[C@H]1CC(=O)Nc1ccc(Br)cc1	25%	-9%
C=CCc1ccc(OC)cc1	6.3µM*	6.3µM*
C[C@@H]1[C@@H](c2ccccc2)Cc2nc3ccccc3nc2C[C@H]1C(=O)N1CCCC1	18%[8.59 µM]	-15%[8.59 µM]

Assay outcomes as filed in PubChem BioAssay.
